Common to all, as to test: NCI-60 one-dose screen, 48 h (100 = growth as untreated, 0 = no growth, -100 = all killed)
One experiment has as its system SR leukemia. Particulars: 10 µM unless noted.
The next experiment relates to RPMI-8226 leukemia. Particulars: 10 µM.
Another experiment has as its system OVCAR-8 ovarian. To be noted: 10 µM unless noted.
In the next experiment the test system is OVCAR-5 ovarian. Particulars: 10 µM unless noted.
Another experiment concerns OVCAR-4 ovarian. Particulars: 10 µM unless noted.
The test system of the next experiment is IGROV1 ovarian. To be noted: 10 µM unless noted.
A further experiment has as its system OVCAR-3 ovarian. Particulars: 10 µM unless noted.
A further experiment has as its system HS 578T breast. Particulars: 10 µM unless noted.
Another experiment has as its system NCI/ADR-RES ovarian. To be noted: 10 µM unless noted.
The test system of the next experiment is SK-OV-3 ovarian. To be noted: 10 µM.

About 83,000 compounds went through this panel and 20% of them were active in at least one assay; those are over-represented in the sample as a whole.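 Cells were grown in 96-well plates and exposed to the test compound at a single concentration for 48 hours; results are reported as percent growth, with values below 10 considered active.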 A number with no mark means an inactive call. Activity calls are given as the source filed them.

Consider `COc1ccc(/C=C2\Oc3cc(C)c(Cl)cc3C2=O)cc1OC`, for which the growth with SR leukemia was 73.2%; with RPMI-8226 leukemia it was 89.9%; in the experiment on OVCAR-8 ovarian, 102%; with OVCAR-5 ovarian, 98.3%; with OVCAR-4 ovarian it was 82.3%; in the experiment with IGROV1 ovarian, 103%. Further, the growth is 108% in the experiment on OVCAR-3 ovarian, 109% in the experiment with HS 578T breast and 107% in the experiment with NCI/ADR-RES ovarian.
In the case of `COc1ccc(/C=N/OCC(O)CNCc2ccccc2)cc1OC1CCCC1` (centres undefined), the growth was 87% in the experiment with SR leukemia; 98.3% with RPMI-8226 leukemia; 104% in the experiment with OVCAR-8 ovarian; 101% with OVCAR-5 ovarian; 91.2% in the experiment on OVCAR-4 ovarian; 95.7% in the experiment with IGROV1 ovarian. In addition, the growth in the experiment on OVCAR-3 ovarian is 104%; with HS 578T breast, 111%; in the experiment on NCI/ADR-RES ovarian, 104%.
Take `O=c1[nH]c(=S)c2c(n1CCCO)CCC2`: the growth in the experiment with SR leukemia is 97%; in the experiment with RPMI-8226 leukemia, 101%; in the experiment on OVCAR-8 ovarian it was 102%; in the experiment on OVCAR-5 ovarian, 99.4%; with OVCAR-4 ovarian it was 102%; in the experiment on IGROV1 ovarian it was 103%. The growth in the experiment on HS 578T breast was 99.8%; with NCI/ADR-RES ovarian, 103%.
As to `COc1c(Cl)ccc2c(-c3nc4cc(Cl)c(F)cc4s3)cc(=O)oc12`, the growth was 23.2% with SR leukemia; 49% with RPMI-8226 leukemia; 62.5% in the experiment on OVCAR-8 ovarian; 96.5% in the experiment with OVCAR-5 ovarian; 104% in the experiment on SK-OV-3 ovarian; -59.8% (active) in the experiment with IGROV1 ovarian. In addition, the growth with OVCAR-3 ovarian was 75.5%; with HS 578T breast it was 100%; with NCI/ADR-RES ovarian, 33%.
For the molecule `O=C1c2[nH]cc(CN[C@@H]3CCCN3)c2C(=O)c2c1c(O)c1ccccc1c2O`, the growth is -69.6% (active) in the experiment on SR leukemia; -55.5% (active) in the experiment with RPMI-8226 leukemia; -92% (active) with OVCAR-8 ovarian; -95% (active) with OVCAR-5 ovarian; -100% (active) in the experiment with SK-OV-3 ovarian; -83% (active) in the experiment with IGROV1 ovarian. For the same molecule, the growth in the experiment with OVCAR-3 ovarian is -95.9% (active); in the experiment on HS 578T breast, -50% (active); in the experiment with NCI/ADR-RES ovarian, 20.3%.
Consider `O=C(NCc1ccc(F)cc1)C1CN(c2ccc(Cl)cc2)N(c2ccc(Cl)cc2)C1=O` (centres undefined), for which the growth in the experiment with SR leukemia was 24.3%; with RPMI-8226 leukemia it was 72.8%; in the experiment on OVCAR-8 ovarian, 80%; in the experiment on OVCAR-5 ovarian it was 85.6%; with OVCAR-4 ovarian, 66.6%; in the experiment on IGROV1 ovarian, 77.4%. Besides, the growth in the experiment with OVCAR-3 ovarian was 9.08% (active); in the experiment with HS 578T breast, 52.6%; with NCI/ADR-RES ovarian it was 52.9%.
Consider `COc1ccc(Cn2c(Br)c3c(c2-c2cc(OC)c(OC)c(OC)c2)CCc2sc(N)nc2-3)cc1`, for which the growth in the experiment on SR leukemia is 4.41% (active); in the experiment on RPMI-8226 leukemia it was 21.2%; in the experiment with OVCAR-8 ovarian, 12.3%; in the experiment with OVCAR-5 ovarian it was 37.1%; with SK-OV-3 ovarian, 3.83% (active); in the experiment on IGROV1 ovarian, 36.7%. In addition, the growth is -25.5% (active) with OVCAR-3 ovarian, 8.13% (active) with HS 578T breast and 3.87% (active) in the experiment with NCI/ADR-RES ovarian.
Take `CCOc1ccc(/C=N\N2CCCCCC2)cc1OCC`: the growth in the experiment with SR leukemia was 89.6%; in the experiment on RPMI-8226 leukemia it was 83.4%; in the experiment on OVCAR-8 ovarian, 101%; in the experiment with OVCAR-5 ovarian, 95%; in the experiment with SK-OV-3 ovarian, 91.6%; in the experiment with OVCAR-3 ovarian, 104%. The growth in the experiment on HS 578T breast was 120%.
Consider `COc1ccc(/C=C2\SC(=O)N(CN3CCN(c4cc5c(cc4F)c(=O)c(C(=O)O)cn5C4CC4)CC3)C2=O)cc1`, for which the growth in the experiment on SR leukemia was 102%; with RPMI-8226 leukemia, 99.9%; with OVCAR-8 ovarian, 98.5%; in the experiment on OVCAR-5 ovarian, 108%; with OVCAR-4 ovarian it was 104%; in the experiment with IGROV1 ovarian, 113%. Besides, the growth with OVCAR-3 ovarian was 110%; in the experiment with HS 578T breast, 108%; in the experiment on NCI/ADR-RES ovarian, 103%.
In the case of `CCOC(=O)c1c(Cl)c2c(n1Cc1ccc(OC)cc1)-c1oncc1CCC2`, the growth is 23.7% in the experiment on SR leukemia; 52.4% in the experiment on RPMI-8226 leukemia; 81.5% in the experiment on OVCAR-8 ovarian; 90.1% with OVCAR-5 ovarian; 105% with SK-OV-3 ovarian; 84.4% in the experiment with IGROV1 ovarian. The growth with HS 578T breast is 67.4%.
As for `CN1CCN(CCCn2c3c(sc4ncccc43)c(=O)n3nnc(-c4ccccc4)c23)CC1`, the growth was -25.2% (active) in the experiment on SR leukemia; 72.5% with RPMI-8226 leukemia; -48.2% (active) in the experiment with OVCAR-8 ovarian; 119% in the experiment on OVCAR-5 ovarian; -61.4% (active) in the experiment with OVCAR-4 ovarian; -83.1% (active) in the experiment on OVCAR-3 ovarian. The growth with NCI/ADR-RES ovarian is -28.4% (active).
`CSc1nnc(-c2sc3nnc(-c4ccccc4)c(-c4ccccc4)c3c2O)o1`: the growth with SR leukemia is 62.5%; in the experiment on RPMI-8226 leukemia, 67.2%; in the experiment with OVCAR-8 ovarian it was 85.8%; in the experiment with OVCAR-5 ovarian, 101%; in the experiment with SK-OV-3 ovarian it was 85.5%; in the experiment with OVCAR-3 ovarian, 86.8%. Besides, the growth in the experiment with HS 578T breast is 98.4%.
Regarding `Clc1ccc2c(c1)C[C@H]1C[C@@H](c3cccs3)N2O1`, the growth with SR leukemia is 82.4%; with RPMI-8226 leukemia, 86.7%; in the experiment on OVCAR-8 ovarian it was 99.9%; with OVCAR-5 ovarian, 89.5%; in the experiment on SK-OV-3 ovarian, 98.9%; in the experiment on IGROV1 ovarian, 94.5%. The growth was 114% in the experiment on OVCAR-3 ovarian and 102% in the experiment on NCI/ADR-RES ovarian.
For `CSC1=CC(=O)c2ccccc2C1=O`, the growth is -33.5% (active) with SR leukemia; 44% in the experiment on RPMI-8226 leukemia; 46.8% in the experiment on OVCAR-8 ovarian; 103% with OVCAR-5 ovarian; -34.7% (active) in the experiment with OVCAR-4 ovarian; -75.7% (active) in the experiment with IGROV1 ovarian. Moreover, the values for the growth with OVCAR-3 ovarian, in the experiment on HS 578T breast and in the experiment on NCI/ADR-RES ovarian were -96.2% (active), 81.4% and 74%, respectively.
Turning to `COc1ccc(C2=NOC(CC(=O)N(CCO)CCO)C2)cc1OC1CCCC1` (centres undefined), the growth in the experiment on SR leukemia is 106%; with RPMI-8226 leukemia, 106%; in the experiment on OVCAR-8 ovarian it was 102%; in the experiment on OVCAR-5 ovarian it was 98.5%; in the experiment with OVCAR-4 ovarian it was 102%; with IGROV1 ovarian, 106%. For the same molecule, the results for the growth in the experiment on OVCAR-3 ovarian, in the experiment with HS 578T breast and in the experiment with NCI/ADR-RES ovarian were 114%, 99.2% and 101%, respectively.
As for `CCCCCCCCCCCCCCCC[N+]1(C)CCOCC1`, the growth was -29.4% (active) with SR leukemia; -33.9% (active) with RPMI-8226 leukemia; 16.1% in the experiment with OVCAR-8 ovarian; 13.8% in the experiment on OVCAR-5 ovarian; 20.7% in the experiment on OVCAR-4 ovarian; -43.1% (active) in the experiment with IGROV1 ovarian. In addition, the figures for the growth in the experiment with OVCAR-3 ovarian, in the experiment with HS 578T breast and in the experiment on NCI/ADR-RES ovarian were -5.72% (active), 16% and 94.9%, respectively.

The record behind these values is PubChem BioAssay (NCI).
